Drawing on the supplement of paper PMC6331611, this text covers normalized growth for 58 compounds.

Several values for one entry are separate records, joined by “and”; a condition that tells them apart may be missing. Identical values can stand only once. ± gives the standard deviation of the averaged measurements. In all, about 1,600 compounds were measured (“normalized growth (OD600, IQM-normalized) in LPM”: median about 1, lowest 2% from about 0.014 on). Shown is part of a subset that was picked to be rich in the lowest values.

The experiment concerns Salmonella enterica serovar Typhimurium SL1344. The experiment can be described thus: normalized growth (OD600, IQM-normalized) in LPM (fraction of plate interquartile mean); higher = more bacterial growth (less inhibition). The following applies: LPM pH 5.8; 10 µM; 16 h.
In the case of `CCN(CC)C(=O)/C(C#N)=C/c1cc(O)c(O)c([N+](=O)[O-])c1`, the normalized growth is 0.924 ± 0.023. The figure for `CO/N=C(\C(=O)N[C@@H]1C(=O)N2C(C(=O)O)=C(COC(C)=O)CS[C@H]12)c1csc(N)n1` is 0.0479 ± 0.0089; for `CCCCCCCCCCCCCCCC(=O)OC[C@@H](NC(=O)C(Cl)Cl)[C@H](O)c1ccc([N+](=O)[O-])cc1` it is 1.04 ± 0.082; for `CCC(=O)OCC(=O)[C@@]1(OC(=O)CC)[C@H](C)CC2C3C([C@@H](O)C[C@@]21C)[C@@]1(C)C=CC(=O)C=C1C[C@H]3Cl` (stereo partly drawn) it is 1.03 ± 0.019. The figure for `CS(=O)(=O)c1ccc([C@@H](O)[C@@H](CF)NC(=O)C(Cl)Cl)cc1` is 0.0094 ± 0.00019; for `CCCCCCNC(=O)n1cc(F)c(=O)[nH]c1=O` it is 0.007569 ± 7.1e-05; for `O=c1[nH]cc(F)c(=O)[nH]1` it is 0.0109 ± 0.0049.

`Cc1c(NC(C)C)c(=O)n(-c2ccccc2)n1C`: the normalized growth turned out to be 0.981 ± 0.15. Under `CCC(=O)c1c(O)cc(O)cc1O` stands 1.09 ± 0.016. Compound `OC[C@H]1O[C@@H](O[C@H]2[C@H](O)[C@@H](O)C(O)O[C@@H]2CO)[C@H](O)[C@@H](O)[C@H]1O` (stereo partly drawn) registered a normalized growth of 1.14 ± 0.057. Compound `CC(=O)OCC(=O)[C@@]1(O)[C@@H](C)C[C@H]2[C@@H]3CCC4=CC(=O)C=C[C@]4(C)[C@@]3(F)[C@@H](O)C[C@@]21C` showed a normalized growth of 1.01 ± 0.033. The compound `CC(C)OC(=O)CCC/C=C\C[C@@H]1[C@@H](/C=C/[C@@H](O)COc2cccc(C(F)(F)F)c2)[C@H](O)C[C@@H]1O` gave a normalized growth of 1.032 ± 0.0058.

`CCCc1nc(C)c2c(O)nc(-c3cc(S(=O)(=O)N4CCN(CC)CC4)ccc3OCC)nn12`: the normalized growth is 1.02 ± 0.053. As for `CCCNC(C)(C)COC(=O)c1ccccc1`, the normalized growth amounted to 0.983 ± 0.027. For the compound `COc1c(C)c2c(c(O)c1C/C=C(\C)CCC(=O)OCCN1CCOCC1)C(=O)OC2`, the normalized growth worked out at 1.01 ± 0.035. `CO[C@H]1/C=C/O[C@@]2(C)Oc3c(C)c(O)c4c(O)c(c5c(nc6cc(C)ccn65)c4c3C2=O)NC(=O)/C(C)=C\C=C\[C@H](C)[C@H](O)[C@@H](C)[C@@H](O)[C@@H](C)[C@H](OC(C)=O)[C@@H]1C` yielded a normalized growth of 0.0104 ± 0.00017. In the case of `CCOC(=O)OC(C)OC1=C(C(=O)Nc2ccccn2)N(C)S(=O)(=O)c2ccccc21` (stereo not drawn), the normalized growth is 1.04 ± 0.05. The compound `Oc1c(I)cc(I)c2cccnc12` had a normalized growth of 0.58 ± 0.02. Regarding `Cc1nc(-c2ccc(OCC(C)C)c(C#N)c2)sc1C(=O)O`, the normalized growth came out at 1.02 ± 0.038. In turn, `CC[N+](C)(CC)CCOC(=O)C(O)(c1ccccc1)C1CCCCC1` (stereo not drawn) registered a normalized growth of 1.1 ± 0.03.

Compound `C[C@]12CC[C@@H]3c4ccc(OC(=O)c5ccccc5)cc4CC[C@H]3[C@@H]1CC[C@@H]2O` gave a normalized growth of 0.779 ± 0.061.

As for `CN(N=O)C(=O)N[C@H]1C(O)O[C@H](CO)[C@@H](O)[C@@H]1O` (mixture of isomers), the normalized growth was 0.929 ± 0.021.

`O=C(O)c1ccc(S(=O)(=O)N(Cl)Cl)cc1` showed a normalized growth of 0.999 ± 0.013. `O=S(=O)(O)CCSSCCS(=O)(=O)O` yielded a normalized growth of 1.02 ± 0.069. As to `O=[N+]([O-])c1ccc(O)c2ncccc12`, the normalized growth was determined as 0.00762 ± 0.00015. `CCNC(=O)/C=C/c1cccc(Br)c1` showed a normalized growth of 1.08 ± 0.035.

On to `O=C1c2c(O)cccc2C([C@@H]2O[C@H](CO)[C@@H](O)[C@H](O)[C@H]2O)c2cc(CO)cc(O)c21` (stereo partly drawn), for which the normalized growth is 1 ± 0.043. As to `OC[C@@H](O)[C@@H](O[C@@H]1O[C@H](CO)[C@H](O)[C@H](O)[C@H]1O)[C@H](O)[C@@H](O)CO`, the normalized growth is 0.98 and 0.904.

For the compound `OC[C@H]1O[C@H](O[C@H]2[C@H](O)[C@@H](O)C(O)O[C@@H]2CO)[C@H](O)[C@@H](O)[C@@H]1O` (stereo partly drawn), the normalized growth stood at 1.06 ± 0.12. For the compound `CCn1nc(C(=O)O)c(=O)c2cc3c(cc21)OCO3`, the normalized growth amounted to 0.00789 ± 0.00035. Under `CC(O)(CC(=O)O)CC(=O)O` stands 0.921 ± 0.018; under `C[C@@H]1NC(=O)[C@@H](N)CNC(=O)[C@H](C2CCNC(=N)N2)NC(=O)/C(=C/NC(N)=O)NC(=O)[C@H](CNC(=O)CC(N)CCCN)NC1=O.N=C1NCC[C@H]([C@@H]2NC(=O)/C(=C/NC(N)=O)NC(=O)[C@H](CNC(=O)C[C@@H](N)CCCN)NC(=O)[C@H](CO)NC(=O)[C@@H](N)CNC2=O)N1`, 0.985 ± 0.046; under `CC(C)CCCC(C)N` (stereo not drawn), 1.05 ± 0.09. Consider `CC1CCc2cc(F)cc3c(=O)c(C(=O)O)cn1c23` (stereo not drawn), for which the normalized growth was 0.0174 ± 0.0072. The figure for `O=C(O)CN(CCN(CC(=O)O)CC(=O)O)CC(=O)O.[Na+].[Na+].[Na+]` is 0.0403 ± 0.013. Under `Nc1ncnc(Nc2ccc(Cl)cc2)n1` stands 0.999 ± 0.071; under `Cc1cc(C)cc(OCC2CNC(=O)O2)c1` (stereo not drawn), 1.02 ± 0.03. In turn, `NC(=O)C1(N2CCCCC2)CCN(CCCC(=O)c2ccc(F)cc2)CC1` gave a normalized growth of 1.02 ± 0.051. `C[C@H]1c2cccc(O)c2C(=O)C2=C(O)[C@]3(O)C(=O)C(C(N)=O)=C(O)[C@@H](N(C)C)[C@@H]3[C@@H](O)[C@@H]21` returned a normalized growth of 0.0125 ± 0.00056. Regarding `COCC1=C(C(=O)OC(C)OC(=O)OC(C)C)N2C(=O)[C@@H](NC(=O)/C(=N\OC)c3csc(N)n3)[C@H]2SC1` (stereo partly drawn), the normalized growth is 1.034 ± 0.0056. Consider `COc1cccc2c1C(=O)c1c(O)c3c(c(O)c1C2=O)C[C@@](O)(C(C)=O)C[C@@H]3O[C@H]1C[C@H](N)[C@H](O)[C@H](C)O1`, for which the normalized growth stood at 0.946 ± 0.016. The figure for `CO[C@@]1(NC(=O)C2SC(=C(C(N)=O)C(=O)O)S2)C(=O)N2C(C(=O)O)=C(CSc3nnnn3C)CS[C@@H]21` (stereo partly drawn) is 0.00904 ± 0.00015. The figure for `CNCC[C@H](Oc1cccc2ccccc12)c1cccs1` is 1.05 ± 0.046; for `CN1CCCN=C1COC(=O)C(O)(c1ccccc1)C1CCCCC1` (stereo not drawn) it is 1.23 ± 0.026; for `CCC(C)(C)C(=O)O[C@H]1C[C@@H](C)C=C2C=C[C@H](C)[C@H](CC[C@@H]3C[C@@H](O)CC(=O)O3)[C@H]21` it is 0.777 ± 0.071. The figure for `CCN(CC)CCNC(=O)COc1ccc(OC)cc1` is 0.869 ± 0.0096; for `O=C(O)C(=O)O.[NH-][C@@H]1CCCC[C@H]1[NH-].[Pt+2]` it is 0.742 ± 0.017; for `C=CC[C@@H]1/C=C(\C)C[C@H](C)C[C@H](OC)[C@H]2O[C@@](O)(C(=O)C(=O)N3CCCC[C@H]3C(=O)O[C@H](/C(C)=C/[C@@H]3CC[C@@H](O)[C@H](OC)C3)[C@H](C)[C@@H](O)CC1=O)[C@H](C)C[C@@H]2OC` it is 0.857 ± 0.044. Turning to `CCn1cc(C(=O)O)c(=O)c2cc(F)c(N3CCNC(C)C3)c(F)c21` (stereo not drawn), the normalized growth was 0.0416 ± 0.00075. Under `Nc1nc(=O)[nH]cc1F` stands 0.742 ± 0.12. Under `O=C(COc1ccc(Cl)cc1)N1CCN(Cc2ccc3c(c2)OCO3)CC1` stands 0.928 ± 0.019. Under `Nc1cc(C(Cl)=C(Cl)Cl)c(S(N)(=O)=O)cc1S(N)(=O)=O` stands 1.01 ± 0.036. As to `O=C1c2ccccc2C(=O)C1c1ccc(Br)cc1`, the normalized growth is 0.935 ± 0.066. Under `N#Cc1ccc2c(c1)N(CCCN1CCC(O)CC1)c1ccccc1S2` stands 1.09 ± 0.035; under `C#C[C@]1(OC(C)=O)CC[C@H]2[C@@H]3CCC4=CC(=O)CC[C@@H]4[C@H]3CC[C@@]21C`, 1.14 ± 0.03. Under `O=C(O)P(=O)(O)O` stands 0.953 ± 0.027; under `Cc1cc(NS(=O)(=O)c2ccc(N)cc2)no1`, 1.01 ± 0.022. The figure for `COc1cc([C@@H]2c3cc4c(cc3[C@@H](O[C@@H]3O[C@@H]5CO[C@@H](c6cccs6)O[C@H]5[C@H](O)[C@H]3O)[C@H]3COC(=O)[C@H]23)OCO4)cc(OC)c1O` is 0.882 ± 0.027.
